TIM10 inh: inhibits growth of TIM10 yeast strain | inhibition, % at 10 µM | S. cerevisiae TIM10 strain growth, BacTiter-Glo luminescence, 24 h | 330,000 tested, 1.4% active;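 active means inhibition of 40% or more at the single tested concentration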;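 further: wild-type TIM10 isogenic control strain grown at permissive 25 °C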
tim10-1 inh: tim10-1 yeast growth inhibition. S. cerevisiae tim10-1 ts strain growth, BacTiter-Glo, 24 h. inhibition, % at 20 µM. 330,000 tested, 2.2% active. AID 463190;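 active means inhibition of at least 40%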;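 further: mutant grown at 25 °C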
NALP1 inh: blocks the NALP1 inflammasome reconstituted in yeast; 280,000 tested, 0.61% active; S. cerevisiae NALP1/ASC/caspase-1 growth, X-gal OD620, 72 h; AID 2071; inhibition, % at 10 µM; in the data active means inhibition mostly above about 24%, no sharp cut-off; inactive means mostly below about 32%
PfHsp90 set2: inhibits growth of yeast expressing Plasmodium falciparum Hsp90. S. cerevisiae expressing PfHsp90, BacTiter-Glo ATP, 48 h; yeast lacking PDR1 and PDR3 efflux regulators. inhibition, % at 9.4 µM. 310,000 tested, 0.32% active. AID 504621;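 active means every replicate shows inhibition above about 80%, whatever the replicate mean, limit read from the data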
NLRP3 yeast inh: NALP3 inhibition in yeast; Yeast reconstituted NLRP3/ASC/caspase-1, beta-gal luminescence, 24 h; inhibition, % at 10 µM; 330,000 tested, 0.39% active;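 active means inhibition of 50% or more; inactive means inhibition below 50%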
tim23-1 inh: growth inhibitors of tim23-1 mutant yeast | S. cerevisiae tim23-1 growth, BacTiter-Glo luminescence, 24 h | inhibition, % at 20 µM | 330,000 tested, 1.3% active;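 active means growth inhibition of the mutant yeast at or above 50%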;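 further: temperature-sensitive mutant grown at 25 °C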
tim10-1 confirm: tim10-1 yeast growth inhibition, confirmed; AID 463213; shares compounds with tim10-1 inh; 7,400 tested, 56% active; inhibition, % at 20 µM; S. cerevisiae tim10-1 ts strain growth, BacTiter-Glo, 24 h;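 active means inhibition of yeast growth at or above a set limit in either of two repeat tests at 20 µM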;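 further: tim10-1 mutant grown at permissive 25 °C to find synthetic lethal compounds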
tim10 confirm: confirmation of TIM10 yeast growth inhibitors; shares compounds with TIM10 inh; S. cerevisiae tim10 strain growth, BacTiter-Glo luminescence, 24 h; inhibition, % at 10 µM; 4,600 tested, 63% active; AID 463215;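 active means inhibition of yeast growth at or above a set limit in either of two replicates at 10 µM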; further: this counterscreen used the strain with wild-type TIM10
Numbers stand for hits; – = inactive; · = no result given. The list is not random: actives were taken first. Their share in the collection is about 4.2%.

SMILES	TIM10 inh	tim10-1 inh	NALP1 inh	PfHsp90 set2	NLRP3 yeast inh	tim23-1 inh	tim10-1 confirm	tim10 confirm
Cc1ccc(C(=O)N2CC(C)CC(C)C2)cc1NC1=NC2CS(=O)(=O)CC2S1 (centres undefined)	–	–	–	–	–	–	·	·
COc1ccc(C(c2nnnn2C2CCCC2)N2CCc3ccccc3C2)cc1OC (centres undefined)	·	·	–	–	·	·	·	·
Cc1ccc(CSc2nnc(-c3cccs3)n2C)cc1	–	–	–	–	–	–	·	·
COC(=O)c1cc(N2C(=O)C3C(C2=O)C2(C)C=CC3(C)O2)ccc1Cl (centres undefined)	83	53	–	·	–	–	76	90
Cc1ccc(-c2nnc(Sc3nc4ccccc4o3)c3ccccc23)cc1	48	46	–	–	–	–	30	38
CCOC(=O)c1c(CSc2ccc(CC)cc2)oc2ccc(O)c(CN(C)C)c12	55	49	–	–	–	–	58	65
CCCCN(C(=O)c1oc2ccc(OCC)cc2c1C)c1c(N)n(CC(C)C)c(=O)[nH]c1=O	–	–	·	·	–	–	·	·
O=C(CSCc1ccccc1Cl)Nc1ccc2c(c1)OCCO2	48	44	–	–	–	–	36	–
O=c1c2ccccc2sn1-c1ccccc1	57.9	85.6	–	87.9	–	–	51.2	97.2
Cc1ccccc1NC1=NC(=S)N(c2ccccc2)C12CCCCC2	50	54	–	–	–	–	46	–
NNc1nc2c(Cl)ccc(Cl)c2s1	53.5	58.1	–	–	–	–	58.2	–
S=C(NCCCc1ccccc1)Nc1ccc(Cl)cc1	47	55	–	–	–	–	52	–
COC(=O)C1CCN(C(=O)COC(=O)C2CCN(S(=O)(=O)c3ccc(C)c(C)c3)CC2)CC1	–	–	·	–	–	–	·	·
O=C(CN1CCOCC1)N/N=C/c1ccc(-c2cccc(Cl)c2Cl)o1	–	–	–	–	–	–	·	·
CCN(CC(=O)Nc1cc(C)nn1-c1nc(C)cc(C)n1)Cc1ccccc1	43.6	43.7	–	–	–	–	–	–
CC(C)CC(=O)NC(=S)N(Cc1ccccc1)Cc1ccccc1	–	–	–	–	–	–	·	·
CCc1ccc2c(c1)C1(NN=C(c3cccc4ccccc34)S1)C(=O)N2 (centres undefined)	55.4	53.8	–	–	–	–	46.9	58.5
COc1ccc(CN(Cc2cccnc2)C(=S)NCCc2ccccc2)cc1OC	–	–	–	–	–	–	·	·
Cc1cccc(-c2nnc3sc(-c4ccccc4C)nn23)c1	41	55	–	–	–	–	66	44
CC(C)NC(=S)N/N=C/c1ccc(C(C)(C)C)cc1	43.8	40.5	–	–	–	–	–	45.1
COC(=O)CCC1(C(N)=O)CCC(=O)c2ccccc21 (centres undefined)	·	·	·	–	·	·	·	·
Cc1cccc(CN2CCN(C(=O)CCc3nnc(C4CCCCC4)o3)CC2)c1	–	–	–	–	–	–	·	·
CN(C)C(CNS(=O)(=O)c1ccc(Cl)cc1F)c1ccco1 (centres undefined)	–	–	·	–	–	–	·	·
CCCn1cnc2cc(NCc3ccc(Br)cc3)ccc21	52	43	–	–	–	–	–	50
Cc1c(/C=N/NC(=O)c2sc3ccccc3c2Cl)cnn1C	43	53	–	–	–	–	34	50
SMILES	TIM10 inh	tim10-1 inh	NALP1 inh	PfHsp90 set2	NLRP3 yeast inh	tim23-1 inh	tim10-1 confirm	tim10 confirm
O=C(O)/C(=C\c1ccc(Cl)c([N+](=O)[O-])c1)c1ccc(S(=O)(=O)N2CCCCC2)s1	–	–	–	–	–	–	·	·
CC(C)NC(=O)NC(=O)COc1c(F)c(F)cc(F)c1F	–	–	–	–	–	–	·	·
CCCCNC(=O)CC1Nc2ccccc2NC1=O (centres undefined)	–	–	·	–	–	–	·	·
COc1ccc(/C(N)=N/OC(=O)c2ccc([N+](=O)[O-])c(C)c2)cc1OC	48.5	65.2	–	–	–	–	70.7	35.9
COc1ccc(Cn2c(-c3ccc(Br)cc3)c[n+]3ccccc23)cc1	55	48	·	–	–	–	30	–
Cc1[nH]nc2c1-c1nc3ccccc3nc1C(C)(C)C2	44	44	–	·	–	–	35	–
Cc1ccc(/C(N)=N/OC(=O)c2ccco2)cc1	51.9	46.2	–	·	–	–	34.3	37.2
CC1NC(=O)c2ccccc2-n2c1nc1cc(F)ccc1c2=O (centres undefined)	–	–	·	·	–	–	·	·
CCOC(=O)N1CCN(S(=O)(=O)c2ccc(C(=O)NNc3nc4c(C)cc(C)cc4s3)cc2)CC1	–	–	–	·	–	–	·	·
CCOc1ccc(/C=C2\SC(N3CCc4ccccc4C3)=NC2=O)cc1	54	47	–	–	–	–	35	–
Cc1nc2sccn2c(=O)c1S(=O)(=O)N1CCN(c2ccc(F)cc2)CC1	–	–	–	–	–	–	·	·
O=C(C[n+]1cn(C(F)F)c2ccccc21)c1ccc(OC(F)F)cc1	53	56	–	–	–	–	47	39
CCOc1ccc(NC(=O)Cn2sc3nc(C)cc(C)c3c2=O)cc1	46	83	–	–	–	–	90	88
CN(C)CCCN(C(=O)c1ccc(Br)s1)c1nc2cc3c(cc2s1)OCCO3	56	64	·	·	–	–	60	47
CCOC(=O)N1CCN(C(=O)CCc2ccc(S(=O)(=O)NC(C)(C)C)cc2)CC1	–	–	–	–	–	–	·	·
O=C(NCC(=O)N1CCN(c2ccccc2)CC1)c1cccs1	–	–	–	–	–	–	·	·
O=C(COC(=O)CNC(=O)c1ccc(Cl)c([N+](=O)[O-])c1)NCC1CCCO1 (centres undefined)	–	–	·	·	–	–	·	·
COc1cccc(-c2onc3ccc(C(=O)/C=C/N(C)C)cc23)c1	–	–	–	–	–	–	·	·
O=c1[nH]c2cc3c(cc2cc1C(c1nnnn1Cc1ccccc1)N1CCCCCC1)OCCO3 (centres undefined)	–	–	–	–	–	–	·	·
O=C(Nc1cccnc1Cl)c1cc2c(s1)-c1ccccc1OC2	–	–	–	–	–	–	·	·
